Values joined by “and” are separate entries in the source; they are usually repeats but may differ in a detail not shown here. Equal values may be shown once. In all, about 5,500 compounds went through this assay and about 2,000 (36%) were called active. About 18% were inconclusive and are not listed. Rule as the data show it: active = normalized growth mostly below about 0.91 (no sharp cut-off); inconclusive = no clear call, values can overlap the other calls; inactive = mostly above about 0.92. The list shows a part of the results.
Assay: chemical genetic growth profiling, strain panel (AID 1159580);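 also: tested at 20 µM; growth read once vehicle control cultures reached saturation at 30 °C; 1 = growth at the plate median or of vehicle wells; lower values mean less growth of the strain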
Conditions: S. cerevisiae deletion strains, growth OD

Measured: normalized growth

COc1ccc2c(c1OC)C(=O)O[C@@H]2[C@H]1c2cc3c(cc2CCN1C)OCO3
inactive: locus YAL013W, strain DEP1, active compounds read low 1.03 | locus YAL021C, strain ccr4, active compounds read low 1.01 | locus YAL026C, strain drs2, active compounds read low 0.993 | locus YAL030W, strain snc1, active compounds read low 0.991 | locus YBL061C, strain skt5, active compounds read low 0.992 | locus YBR009C, strain hhf1, active compounds read low 0.984 | locus YBR021W, strain FUR4, active compounds read low 1.04 | locus YBR023C, strain chs3, active compounds read low 0.987 | locus YBR171W, strain sec66, active compounds read low 1 | locus YBR229C, strain ROT2, active compounds read low 1.01 | locus YBR231C, strain swc5, active compounds read low 0.989 | locus YBR279W, strain paf1, active compounds read low 0.992 | locus YCL011C, strain gbp2, active compounds read low 0.996 | locus YCL016C, strain dcc1, active compounds read low 0.974 | locus YCL029C, strain bik1, active compounds read low 1.02 | locus YCL061C, strain MRC1, active compounds read low 0.995 | locus YCL069W, strain vba3, active compounds read low 1 | locus YCR088W, strain abp1, active compounds read low 0.997 | locus YDL005C, strain med2, active compounds read low 0.997 | locus YDL035C, strain GPR1, active compounds read low 1.03 | locus YDL040C, strain nat1, active compounds read low 0.991 | locus YDL074C, strain BRE1, active compounds read low 1.03 | locus YDL101C, strain DUN1, active compounds read low 1.01 | locus YDL134C, strain PPH21, active compounds read low 1.01 | locus YDL185W, strain tfp1, active compounds read low 1.03 | locus YDL192W, strain arf1, active compounds read low 1.02 | locus YDR001C, strain nth1, active compounds read low 1 | locus YDR069C, strain doa4, active compounds read low 0.981 | locus YDR101C, strain arx1, active compounds read low 1.01 | locus YDR137W, strain rgp1, active compounds read low 0.969 | locus YDR150W, strain NUM1, active compounds read low 1.02 | locus YDR159W, strain sac3, active compounds read low 0.991 | locus YDR162C, strain NBP2, active compounds read low 1.02 | locus YDR195W, strain ref2 0.985 | locus YDR297W, strain sur2, active compounds read low 0.985 | locus YDR318W, strain mcm21, active compounds read low 1.03 | locus YDR334W, strain swr1, active compounds read low 0.998 | locus YDR335W, strain msn5, active compounds read low 0.989 | locus YDR388W, active compounds read low 1.02 | locus YDR392W, strain spt3, active compounds read low 0.929 | locus YDR502C, strain sam2, active compounds read low 1.01 | locus YEL003W, strain gim4, active compounds read low 1.01 | locus YEL037C, strain rad23, active compounds read low 1 | locus YEL061C, strain CIN8 (second series), active compounds read low 1.01 | locus YEL061C, strain CIN8, active compounds read low 1.01 | locus YER015W, strain faa2, active compounds read low 0.974 | locus YER016W, strain bim1, active compounds read low 0.991 | locus YER110C, active compounds read low 1.03 | locus YER111C, strain swi4, active compounds read low 1.01 | locus YER155C, strain BEM2 (second series), active compounds read low 0.995 | locus YER155C, strain BEM2, active compounds read low 1.02 | locus YER167W, strain BCK2, active compounds read low 1.04 | locus YFR010W, strain ubp6, active compounds read low 1.01 | locus YGL078C, strain dbp3, active compounds read low 1.03 | locus YGL086W, strain mad1, active compounds read low 1.03 | locus YGL167C, strain pmr1, active compounds read low 0.984 | locus YGL173C, strain kem1, active compounds read low 0.993 | locus YGL227W, strain vid30, active compounds read low 0.994 | locus YGL240W, strain doc1, active compounds read low 0.958 | locus YGL248W, strain PDE1, active compounds read low 1.02 | locus YGL253W, strain hxk2, active compounds read low 0.999 | locus YGR078C, strain PAC10, active compounds read low 1.01 | locus YGR135W, strain pre9, active compounds read low 1.01 | locus YGR229C, strain SMI1, active compounds read low 1.03 | locus YGR252W, strain gcn5, active compounds read low 1.06 | locus YHR013C, strain ard1, active compounds read low 0.965 | locus YHR027C, strain rpn1, active compounds read low 1.01 | locus YHR030C, strain SLT2, active compounds read low 1.02 | locus YHR079C, strain IRE1 (second series), active compounds read low 1.02 | locus YHR079C, strain IRE1, active compounds read low 0.995 | locus YHR094C, strain hxt1, active compounds read low 1.02 | locus YHR129C, strain ARP1, active compounds read low 1.02 | locus YHR142W, strain chs7, active compounds read low 1.01 | locus YHR200W, strain rpn10, active compounds read low 1.01 | locus YIL066C, strain RNR3, active compounds read low 1.02 | locus YIL073C, strain SPO22, active compounds read low 1.11 | locus YIL125W, strain kgd1, active compounds read low 1.02 | locus YIR030C, strain dcg1, active compounds read low 1.01 | locus YJL092W, strain hpr5, active compounds read low 0.999 | locus YJL095W, strain BCK1 (second series), active compounds read low 0.996 | locus YJL095W, strain BCK1, active compounds read low 1.01 and 1 | locus YJL115W, strain asf1, active compounds read low 0.997 | locus YJL129C, strain trk1, active compounds read low 1.02 | locus YJL134W, strain LCB3, active compounds read low 1.01 | locus YJL154C, strain vps35, active compounds read low 0.999 | locus YJL164C, strain tpk1, active compounds read low 0.984 | locus YJL166W, strain qcr8, active compounds read low 0.975 | locus YJL168C, strain set2, active compounds read low 1.01 | locus YJL187C, strain SWE1 (second series), active compounds read low 1.02 | locus YJL187C, strain SWE1, active compounds read low 0.988 | locus YJR043C, strain POL32, active compounds read low 1.06 | locus YJR066W, strain TOR1, active compounds read low 0.975

Source: PubChem BioAssay AID1159580 (chemical genetic matrix, 2015)
